Screens deposited in PubChem BioAssay by several laboratories.
Only some compounds are listed: those with a hit (about 2.9% of all), similar ones and a draw of the others.
Exocytosis inh – lytic granule exocytosis inhibition; AID 651702; inhibition, % at 10 µM; TALL-104 LAMP-1 surface exposure, flow cytometry; cells stimulated with thapsigargin and PMA; 360,000 tested, 0.66% active;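 active means inhibition above about 55%, limit read from the data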
Beta2AR agonist – activates human beta-2 adrenergic receptor causing internalization. P07550. Am2.2-beta2AR cells, FAP receptor internalization, flow cytometry. response, % (no concentration beside the values). 340,000 tested, 0.43% active. AID 504454;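 active means response above a set limit, near 3 SD of response in nonfluorescent compounds, cut at about 42% in these data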
GRK2 inh – human GRK2 inhibition via aptamer displacement; P25098; bead flow cytometry, FAM-aptamer displacement from GRK2; inhibition of aptamer binding, % at 10 µM; 330,000 tested, 0.59% active;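 active means inhibition of aptamer binding above 40%, roughly 3 SD of noise, on plates passing a quality check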;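 further: median bead fluorescence of bound FAM aptamer so fluorescent compounds give negative values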
NadD block – NadD (S. aureus) enzyme inhibition | purified NadD enzyme, colorimetric absorbance read-out | AID 602399 | inhibition, % at 20 µM | 360,000 tested, 0.78% active; in the data active means inhibition above about 26%
PP1 inh – counter-screen for PP5 inhibitors: inhibitors of human PP1-alpha | P62136 | purified PP1alpha, OMFP fluorescence | 320,000 tested, 0.9% active | inhibition, % at 6.7 µM;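 active means inhibition above the mean inhibition of all tested compounds plus 3 SD, computed separately for each screening campaign, cut at about 15% in these data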
PP1 confirm – confirmation of human PP1 phosphatase inhibitors; shares compounds with PP1 inh; purified PP1alpha, OMFP substrate fluorescence; inhibition, % at 6.7 µM; 1,900 tested, 52% active;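 active means mean PP1 inhibition above a set limit taken from the earlier primary screen, cut at about 15% in these data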
PP5 inh counter – PP5 phosphatase inhibition, counter-screen for PP1 inhibitors. shares compounds with PP1 inh. purified PP5c, OMFP fluorescence. inhibition, % at 6.7 µM. 1,900 tested, 4% active. AID 2360;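 active means mean PP5 inhibition over triplicate wells above about 9.5% taken from the earlier PP1 screen, limit read from the data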
Target sequence (P53041 whole entry, looked up): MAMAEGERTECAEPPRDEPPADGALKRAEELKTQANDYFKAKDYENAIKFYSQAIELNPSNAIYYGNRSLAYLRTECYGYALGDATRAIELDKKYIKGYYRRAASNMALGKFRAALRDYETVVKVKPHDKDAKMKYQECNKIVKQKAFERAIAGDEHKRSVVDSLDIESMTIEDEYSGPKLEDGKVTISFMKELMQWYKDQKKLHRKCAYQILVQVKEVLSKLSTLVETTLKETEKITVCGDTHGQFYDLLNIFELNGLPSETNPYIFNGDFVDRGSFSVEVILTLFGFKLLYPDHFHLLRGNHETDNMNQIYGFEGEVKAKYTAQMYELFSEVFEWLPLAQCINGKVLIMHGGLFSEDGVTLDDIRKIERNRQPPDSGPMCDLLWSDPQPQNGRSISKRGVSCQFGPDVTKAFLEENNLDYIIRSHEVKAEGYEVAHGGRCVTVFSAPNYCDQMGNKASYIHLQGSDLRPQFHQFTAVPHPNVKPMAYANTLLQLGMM
NadD conf – NadD (S. aureus) inhibition, single concentration confirmation; shares compounds with NadD block; purified S. aureus NadD, colorimetric enzyme assay; AID 624309; 2,000 tested, 13% active; inhibition, % at 20 µM; in the data active means inhibition mostly above about 42%, no sharp cut-off; inactive means mostly below about 42%
Starred values were filed as active, the others as inactive; nt = no result shown.

SMILES	Exocytosis inh	Beta2AR agonist	GRK2 inh	NadD block	PP1 inh	PP1 confirm	PP5 inh counter	NadD conf
COc1ccc(C(=O)Nc2ccc(N3CCCC3)cc2)cc1	-0.4	12.8	0.0	39.8*	28.6*	-7.1	-5.0	0.4
CC1=Nc2nc(N3CCCCC3)c(C#N)c3c4c(nc(c23)N1)N(c1ccc(C(C)C)cc1)C(=O)C4	0.3	-7.9	0.0	62.6*	19.8*	16.1*	-1.1	12.4
O=C(N/N=C/c1ccc([N+](=O)[O-])o1)c1cc(-c2ccc(-c3ccccc3)cc2)nc2ccccc12	11.8	17.5	1.0	69.8*	26.9*	28.9*	3.5	10.5
Cc1ccc2nc(NC(=O)C3CCN(S(=O)(=O)c4cc([N+](=O)[O-])ccc4Cl)CC3)sc2c1	-0.3	18.8	11.0	30.9*	20.4*	25.9*	3.4	-0.2
COc1cc(Nc2c3ccccc3nc3ccccc23)cc(OC)c1OC	7.1	22.1	0.0	-4.5	4.3	nt	nt	nt
CN(C)C(=S)NC(=S)Nc1ccc2ccccc2c1	52.9	-1.2	nt	-0.6	nt	nt	nt	nt
Cc1ccc(NC(=O)COC(=O)c2cccc(C)c2[N+](=O)[O-])cc1S(=O)(=O)N1CCCCC1	-0.5	1.7	0.0	-15.0	nt	nt	nt	nt
CC1Cc2ccccc2N1Cc1cc(=O)n2ccsc2n1 (configuration not stated)	-2.7	0.5	9.0	27.6*	21.9*	19.3*	-1.5	10.7
CCc1c(C)sc2nc3c(C(=O)N4CCOCC4)cc(C(=O)c4cc(F)ccc4O)cn3c(=O)c12	-9.5	3.7	3.0	5.4	0.3	nt	nt	nt
COc1ccc(N2CCN(S(=O)(=O)c3cc(C)ccc3OC)CC2)cc1	-0.2	-1.8	0.0	1.0	-1.2	nt	nt	nt
COc1ccc(CNC(=O)c2cn(Cc3ccccc3F)c(=O)s2)cc1	-5.0	nt	nt	-1.4	nt	nt	nt	nt
C#CCn1c(=NC(=O)c2cc(-c3cccs3)nc3ccccc23)sc2cc(S(N)(=O)=O)ccc21	6.1	-12.0	1.0	53.3*	20.3*	4.0	-0.5	54.8*
CC(/C=C/c1ccccc1)=N\Nc1nc(C)cc(C)n1	-4.6	0.1	0.0	-5.8	-1.8	nt	nt	nt
CCc1ccc(C2C(C#N)=C(N)SC(N)=C2C#N)cc1	1.4	-17.9	0.0	6.2	0.6	nt	nt	nt
Cc1cc(C)c2sc(NNC(=O)c3ccc(S(=O)(=O)N4CCc5ccccc5C4)cc3)nc2c1	-0.5	35.5	0.0	63.7*	24.3*	37.5*	-2.1	55.6*
Cc1nc2c(C(=O)NCCC(C)C)c[nH]n2c(=O)c1Cl	1.7	1.5	2.0	16.7	2.8	nt	nt	nt
COc1ccc2c(Cl)c(C(=O)NCCCn3ccnc3)sc2c1Cl	1.2	4.9	0.0	35.7*	18.4*	2.6	-4.0	7.4
CN(C)CCCNC(NC(=O)/C=C/c1ccccc1)C(Cl)(Cl)Cl (configuration not stated)	10.9	-1.4	0.0	-3.7	-0.7	nt	nt	nt
O=C(Cc1cccc2ccccc12)N/N=C/c1ccc2cccc(O)c2n1	1.6	21.4	4.0	29.7*	24.6*	21.0*	0.4	37.3
Cc1cccc(N2CC(C(=O)Nc3nnc(SCC(=O)Nc4cc(C)on4)s3)CC2=O)c1 (configuration not stated)	-0.8	0.0	30.0	74.4*	27.3*	26.5*	-3.1	0.4
c1ccc(-c2cc(-c3nnc4n3N=C(c3ccc5ccccc5c3)CS4)[nH]n2)cc1	-0.9	1.5	1.0	54.6*	30.5*	22.5*	-2.3	4.1
NC(=O)[C@H](Cc1cc2ccccc2s1)NC(=O)[C@@H]1CC2(CC(c3cccc(NC(=O)[C@@H]4CCC(=O)N4)c3)=NO2)CN1C(=O)/C=C/c1c(F)cccc1Cl (some centres not stated)	1.4	-2.0	0.0	34.4*	30.1*	20.0*	6.2	21.0
Cc1cc(NC(=O)c2cc3cccc([N+](=O)[O-])c3[nH]2)ccc1F	28.0	14.6	0.0	6.3	6.8	nt	nt	nt
